Out of some 63,000 compounds screened, about 1,100 (1.7%) were called active. Cut-off read from the data, not from the text of the source: active = cytotoxicity above about 50%; inactive = the rest. The entries come from a sample that favours actives as a whole. Entries with a potency or affinity are not part of this list.

This test is described as follows: cytotoxicity in HPDE-C7 cells, cell-based, fluorescence, HTS (AID 430).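 Note: cells exposed to compound for 48 hours before viability readout; 0% = vehicle and 100% = reference cytotoxic drug.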 To be noted: HPDE-C7 pancreatic duct cells viability, at 10 µM, hits give high values.
Consider `CCOc1cccc(-n2nnnc2-c2ccc(OC)cc2)c1`, for which the cytotoxicity was 56.8% (active).
In the case of `Cc1c(C(=O)OCCOC(C)C)[nH]c2c1C(=O)CC(c1ccco1)C2` (stereo not given), the cytotoxicity is 59.9% (active).
In the case of `Cc1ccccc1NC(=O)C1CCCN(S(=O)(=O)c2cnc[nH]2)C1` (stereo not given), the cytotoxicity is -5.3% (inactive).
Consider `OCCOCCN1CCN(C(c2ccccc2)c2ccc(Cl)cc2)CC1` (stereo not given), for which the cytotoxicity was 50.4% (active).
Next, `CCCOC(=O)c1[nH]c2c(c1C)C(=O)CC(c1ccc(OC)c(OC)c1)C2` (stereo not given): -5.7% (inactive).
Next, `CCCn1c(C)cc(=O)c2cc(NC(=O)c3ccccn3)ccc21`: 16.1% (inactive); `COC(=O)c1[nH]c2cc(OC)ccc2c1NC(=O)CN1CCOCC1`: 9.3% (inactive).
The result for `CCCCCn1c(N(C)Cc2ccccc2)nc2c1c(=O)[nH]c(=O)n2C` reads -0.6% (inactive); that for `Cc1cc(-c2ccccc2)nc(N2CCN(c3ccccn3)CC2)n1`, 11.2% (inactive); that for `Cn1c(=O)c(=O)n(C)c2cc(S(=O)(=O)N3CCCCC3)ccc21`, 2% (inactive).
Regarding `COc1ccc(C)cc1S(=O)(=O)N(CC(=O)N1CCOCC1)Cc1ccccc1`, the cytotoxicity is -1.7% (inactive).
The result for `Cc1ccc(C(=O)CC(C(=O)O)n2cccn2)cc1` (stereo not given) reads -3.1% (inactive); that for `O=C(CSc1nc2cc(Cl)ccc2s1)NC(=O)NCc1ccco1`, -4.7% (inactive); that for `COC(=O)c1ccc(N2C(=O)CC(NCc3ccccc3)C2=O)cc1` (stereo not given), -3% (inactive).
For `COc1ccccc1NC(=O)c1nnn(Cc2ccccc2)c1NC(C)=O`, the cytotoxicity is 2.6% (inactive).
The result for `COn1cnnc1-c1ccccc1` reads -8.8% (inactive).
As to `CCOC(=O)c1ccc(N2C(=O)C(C)=C(C)C2=O)cc1`, the cytotoxicity is -4.6% (inactive).
For the molecule `COc1ccc(C(C(=O)OC(C)CN(C)C)c2ccccc2)cc1` (stereo not given), the cytotoxicity is 4.3% (inactive).
The result for `O=C(CSc1nc2sc3c(c2c(=O)n1-c1ccccc1)CCCC3)NCc1ccco1` reads 85.6% (active).
Next, `COc1ccccc1N1CCN(C(=O)c2cc3n(n2)C(C(F)(F)F)CC(c2ccco2)N3)CC1` (stereo not given): -21.5% (inactive).
With `COc1ccc(-n2c(Cc3cccn3C)nnc2SCC(=O)Nc2ccccc2F)cc1`, the cytotoxicity was -11.2% (inactive).
The result for `O=C(COC(=O)CCC(=O)c1ccc2c(c1)OCCO2)NCc1ccc2c(c1)OCO2` reads -8.4% (inactive).
Next, `CCN1CCN(c2cc(=O)n(C3CCCCC3)c(=O)[nH]2)CC1`: -14.2% (inactive); `CCOC(=O)N1CCN(c2cc(NCCC(=O)O)c3c4c(onc24)-c2ccccc2C3=O)CC1`: 58.8% (active); `COc1ccc(-c2nc(CS(=O)CC(=O)NCc3ccco3)c(C)o2)cc1OC` (stereo not given): 2.9% (inactive).
For the molecule `Cc1ccccc1CN1C(=O)C2(OCCCO2)c2ccccc21`, the cytotoxicity was -4% (inactive).
For `CN(C)c1ccc(CNC(=O)C2CCN(S(=O)(=O)c3ccc4c(c3)CCC(=O)N4)CC2)cc1`, the cytotoxicity was 3.1% (inactive).
In the case of `Cc1ccc2nc(N3CCC(C(=O)O)CC3)nc(-c3ccccc3)c2c1`, the cytotoxicity was -3.3% (inactive).
For the molecule `COC(=O)Cc1cc(=O)n(-c2nc3ccccc3s2)[nH]1`, the cytotoxicity was 74.2% (active).
As to `CN(CC(O)COc1ccc(OCC(O)CN(C)C2CCCCC2)cc1)C1CCCCC1` (stereo not given), the cytotoxicity was 7.7% (inactive).
Next, `COC(=O)C1=C(C)N(C)C(=O)NC1c1cc(Cl)cc(Cl)c1OC` (stereo not given): 1.6% (inactive).
The result for `O=S(=O)(N1CCCCC1)N1CCN(S(=O)(=O)N2CCCCC2)CC1` reads 0.2% (inactive).
Next, `CCOC(=O)Cn1cnc2c(C#N)c3n(c2c1=O)CCCCC3`: -8.7% (inactive); `C=CCN1C(=O)C(CC(=O)O)SC1=Nc1c(C)n(C)n(-c2ccccc2)c1=O` (stereo not given): -3.1% (inactive); `C=CCn1c(N)c(C(=O)Nc2ccccc2)c2nc3ccccc3nc21`: 66.5% (active).
Regarding `C1=C(CCNc2ncnc3nc[nH]c23)CCCC1`, the cytotoxicity was 0% (inactive).
Next, `Cn1c(=O)c2cn(-c3ccc4c(c3)OCCO4)cc2n(C)c1=O`: -24.9% (inactive).
As to `COc1ccc(-n2nc(C(=O)NCc3ccco3)c3c4ccccc4n(C)c3c2=O)cc1Cl`, the cytotoxicity is 2.9% (inactive).
Turning to `Cc1cc(NC(=O)c2cc(-c3cccnc3)nc3c(C)c(C)ccc23)no1`, the cytotoxicity was 22.3% (inactive).
Next, `CC(C)(C)OC(=O)N1CCN(c2ccc(NC(=O)c3cc4ccccc4oc3=O)cc2)CC1`: -30.1% (inactive); `CCOc1ccc(OCC)c(S(=O)(=O)N2CCCCC2C)c1` (stereo not given): -8.3% (inactive); `COc1ccc(S(=O)(=O)n2cnc3cc(C)c(C)cc32)cc1C`: 20.4% (inactive).
Next, `CCC(=O)Nc1c2c(nn1-c1ccc(C)cc1C)CSC2`: -2.4% (inactive).
As to `Cn1c(=O)oc2cc(S(=O)(=O)N3CCCC(C(=O)NCc4cccs4)C3)ccc21` (stereo not given), the cytotoxicity is -3.9% (inactive).
The result for `CCCN1CC23C=CC(O2)C(C(=O)O)C3C1=O` (stereo not given) reads -2.8% (inactive); that for `Cc1cccc(NC2=NC3(CCCCC3)N=C(N)N2)c1C`, -3.7% (inactive); that for `COc1cccc(-c2nnc(NC(=O)c3cccc(F)c3)o2)c1`, 61.8% (active).
Turning to `O=S(=O)(Nc1cccc2ncccc12)c1cccs1`, the cytotoxicity is 45.6% (inactive).
Next, `COc1ccc(C(=O)n2c(-c3ccco3)nc3ccccc32)cc1`: 66.4% (active); `CCC(=O)c1ccc(O)cc1`: -18.7% (inactive); `Cc1ccccc1S(=O)(=O)Cc1ccc(C(=O)N2CCN(c3ncccn3)CC2)o1`: -19.4% (inactive).
Next, `Cc1cc2c(cc1C)NC(CC(=O)NCc1ccccc1)C(=O)N2` (stereo not given): 1.1% (inactive).
Next, `CCCn1nc(NC(=O)c2cccs2)c2cc3cc(OC)ccc3nc21`: -7.4% (inactive); `COc1ccccc1CC(=O)N1CCN(c2cccc(C(F)(F)F)c2)CC1`: -10.2% (inactive).
As for `O=C1c2ccccc2CCC1C(O)c1ccccn1` (stereo not given), the cytotoxicity is -15% (inactive).
The result for `Cc1cccn2c(=O)c3cc(C(=O)N4c5ccccc5CC4C)n(C)c3nc12` (stereo not given) reads 87.3% (active).
Next, `COCCNC(=O)C(c1ccccc1C)N(CCOC)C(=O)Cn1nnc2ccccc21` (stereo not given): 4.3% (inactive); `O=C(Nc1nc2c(s1)COc1ccccc1-2)c1cccs1`: 9.6% (inactive).
The result for `Cc1ccc(C(=O)CSC2=C(C#N)C(c3ccco3)C3=C(CCCC3=O)N2)cc1` (stereo not given) reads 76.5% (active); that for `CC(C)(O)c1cc(=O)sc2nc3ccccc3n12`, -13.4% (inactive); that for `CC(=O)c1cccc(S(=O)(=O)NCC(c2ccco2)N2CCCCC2)c1` (stereo not given), 1% (inactive).
Regarding `CCOC(=O)CSC1=C(C#N)C(c2ccco2)C(C(=O)OCc2ccccc2)=C(C)N1` (stereo not given), the cytotoxicity is 58.8% (active).
Next, `COc1ccc(N2CCN(C(=O)CCN3C(=O)c4ccccc4S3(=O)=O)CC2)cc1`: -0.5% (inactive); `Cc1ccc(C(=O)Nc2cccc(C(=O)NCc3ccco3)c2)cc1`: 62.7% (active); `Cc1cc2c(c(=O)n1CCN(C)C)C(c1ccncc1)C(C#N)=C(N)O2` (stereo not given): 13.1% (inactive).
